This is part of a sample that, as a whole, favours compounds with a hit. Of some 83,000 tested, about 20% had one in any assay.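 Note: values are percent growth. 100 is the growth of untreated cells, values between 100 and 0 indicate rising inhibition; between -100 and 0 indicates cell death.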 Values without a mark were called inactive. Activity calls are given as the source filed them.
Tested on: MDA-MB-435 melanoma
Test: NCI-60 one-dose screen, 48 h (100 = growth as untreated, 0 = no growth, -100 = all killed)
Conditions: 10 µM unless noted
Method: Growth inhibition of the MDA-MB-435 human Melanoma tumor cell line is measured as a screen for anti-cancer activity. Cells are grown in 96 well plates and exposed to the test compound for 48 hours. Compounds are tested at a single concentration, which is 10^-5 M for most compounds. The reported endpoint is percent growth (GI% or GIPRCNT), where numbers from 0 - 100% represent growth inhibition, and numbers from -100% - 0 represent cell death. For example, a value of 40 represents 60% growth inhibition. A value of 0 means no net growth occurred over the course of the experiment. A value of -40 indicates 40% of cells at the beginning of the experiment died by the end of the experiment. A value of -100 means all cells are dead at the end of the experiment.
NCI-60 Human Tumor Cell Lines Screen was performed using the standard one-dose NCI protocol, which is described in more detail at https://dtp.cancer.gov/discovery_development/nci-60/default.htm.
Compounds with GIPRCNT values below 10 were considered active. Activity score was based on GIPRCNT using the following formula: […]
Score is 0 for GIPRCNT values of 100 or above, 50 for GIPRCNT values of 0, and 100 for GIPRCNT values of -100.

Row | Compound | growth
1 | COc1ccc(C2=NN(C=O)C(c3cccc(Nc4ccnc5cc(Cl)ccc45)c3)C2)cc1 (stereo not given) | 11.7%
2 | COc1ccc(/C=C2/SC(=Nc3c(C)nn(-c4ccccc4)c3N)NC2=O)cc1 | -38.9% (active)
3 | N#Cc1c(-c2ccccc2)cc(-c2ccccc2)n(CCCCC(=O)O)c1=O | 59.4%
4 | NS(=O)(=O)N(c1cc(C(F)(F)F)cc(C(F)(F)F)c1)C1CCN(Cc2ccc(C(F)(F)F)cc2)CC1 | -60.4% (active)
5 | C[C@]12CCC(=O)C=C1CCC1C2[C@@H](O)C[C@@]2(C)C1CC[C@]2(O)C(=O)COC(=O)CCC(=O)O (stereo not given in full) | 96.3%
6 | CC(=O)c1ccccc1NC(=O)C(C)(c1ccccc1)c1ccccc1 | 98.6%
7 | CCCCCCCCCCN1CCC(N2CCCCC2)CC1 | -25% (active)
8 | C/C=C(/C(=C/C)c1ccc(O)cc1)c1ccc(O)cc1 | -40.2% (active)
9 | c1ccc2c(-c3nc4ccccc4[nH]3)cccc2c1 | -19% (active)
10 | COc1ccc(Cl)cc1Nc1nc(C(F)(F)F)ccc1C(=O)N/N=C/c1c(Cl)cccc1Cl | 62.7%
11 | COC(=O)C1CCN(S(=O)(=O)c2ccc(-c3ccccc3)cc2)CC1 | 111%
12 | CC(=O)Nc1ccc(C(=O)COc2ccc(/C=C3\CCc4ccccc4C3=O)cc2)cc1 | 122%
13 | CC1CN(C2CCCCC2)C(=O)NC1=O (stereo not given) | 112%
14 | O=C(NC1CCS(=O)(=O)C1)c1ccc(C(=O)c2ccccc2)cc1 (stereo not given) | 101%
15 | CC(=O)c1ccc(NS(=O)(=O)c2ccc([N+](=O)[O-])cc2)cc1 | 122%
16 | COc1cc(C2CC(C3C(=O)N(C)C(=O)N(C)C3=O)=NN2C=O)cc(OC)c1OC (stereo not given) | 101%
17 | CC1CN(CC(O)c2ccc(Br)cc2)CCO1 (stereo not given) | 121%
18 | C[C@H]1C(=O)N2c3ccccc3[C@@]3(O)C[C@@H](n4cnc5ccccc5c4=O)C(=O)N1[C@@H]23 | 109%
19 | O=Nc1c2cccnc2n2nnc3ccc(Cl)cc3c12 | 70.4%
20 | COc1cccc(/C=C2\Cc3ccccc3C2=O)c1 | 96.7%

Row | Compound | growth
21 | COc1ccccc1NC(=O)c1sc2nc3c(cc2c1N)C(=O)CCC3 | -31.9% (active)
22 | CCCCCCCCCCNCCSS(=O)(=O)O | 62.4%
23 | CCCCCCC(CC#N)(CCC)CCCC (stereo not given) | 103%
24 | CC(=O)Nc1cc2c3c(cccc3c1)-c1ccccc1-2 | 68.4%
25 | COc1ccc2c(=O)c(OC)c(-c3cc(OC)c(OC)c(OC)c3)oc2c1 | 105%
26 | C[C@H]1c2cccc(O)c2C(O)=C2C(=O)[C@]3(O)C(O)=C(C(N)=O)C(=O)[C@@H](N(C)C)[C@@H]3[C@@H](O)[C@@H]21 | 50.7%
27 | CC(=O)OC1Oc2cc(C)c(C)cc2-c2oc(=O)c(-c3ccccc3)cc21 (stereo not given) | -19.6% (active)
28 | C[N+]1(C)C2CC[C@@H]1CC(OC(=O)C(O)c1ccccc1)C2 (stereo not given in full) | 99.1%
29 | CCOC(=O)C(C(=O)OCC)C1CCCCC1 | 101%
30 | Nc1ncnc2c1CN(Cc1ccccc1)CC2 | 107%
31 | CN1CCN(CCCOc2ccc3ncnc(Nc4ccc(OCc5cccc(F)c5)c(Cl)c4)c3c2)CC1 | -88.4% (active)
32 | COc1cc(/C=N/NC(=O)c2ccc(C(F)(F)F)nc2Nc2ccc(Cl)cc2C)ccc1O | 39.2%
33 | O=C(COc1cccc(/C=C2\Oc3ccc4ccccc4c3C2=O)c1)c1ccc([N+](=O)[O-])cc1 | 90.8%
34 | CN1CCC[C@@H]1CCO[C@](C)(c1ccccc1)c1ccc(Cl)cc1 | 49.8%
35 | COc1cc(/C=C/c2cc(/C=C/c3ccc(O)c(OC)c3)n(C(=O)c3ccc(Cl)cc3)n2)ccc1O | -45.2% (active)
36 | Cc1cc(=O)oc2cc(OCCn3c(C)nn(-c4ccc(Cl)cc4)c3=O)ccc12 | -38.6% (active)
37 | O=C1Nc2ccc(C(=O)O)c(O)c2C1=O | 106%
38 | Cc1ccc2c(c1)C(=O)/C(=C\Nc1ccc(C(N)=O)cc1)C(O)O2 (stereo not given) | 98.4%
39 | Cc1cc(-c2ccccc2)cc(C)n1 | 105%
40 | O=C1NC(=S)S/C1=C\c1cc(Br)ccc1O | 105%

— PubChem BioAssay (NCI)
